Unmarked numbers belong to inactive results. Inconclusive results are not listed. Entries that show only a call come without a potency. Active and inactive are the calls of the source. Calls come from the whole dose curve; as a rule, active = well fitted curve in the direction sought with a large enough effect; inconclusive = small, poorly fitted or top-dose-only effect, or another doubt; inactive = no such curve, though single readings can be large; an effect the other way counts as inactive or inconclusive.
Tests used:
[1] = target: Glutathione peroxidase 1 (Homo sapiens) (UniProt P07203); experiment: Primary qHTS Assay for Inhibitors of Recombinant Selenoprotein Glutathione Peroxidase 1 (GPX1) (AID 1845191); note: nearly all actives have a fitted effect of over 65% in size
In short: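 Recombinant GPX1 (10 nM final) was preincubated with compound for 30 min at room temperature, then reacted with 1 mM GSH, 0.5 mM CHP, 0.5 mM NADPH and 100 nM glutathione reductase; NADPH fluorescence (340/450 nm) was read at 0 and 15 min.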

[2] = target: Phospholipid hydroperoxide glutathione peroxidase GPX4 (Homo sapiens) (UniProt P36969); experiment: Primary qHTS Assay for Inhibitors of Recombinant Selenoprotein Glutathione Peroxidase 4 (GPX4) (AID 1845192); note: nearly all actives have a fitted effect of over 65% in size; for activity change, negative = inhibition: series mostly up to about 50 µM
In short: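 GR-coupled readout: 100 nM GR, 1 mM GSH, 0.5 mM NADPH; NADPH fluorescence (ex 340/em 450 nm) read at t=0 and after 15 min RT. GPX4 200 nM, preincubated 30 min with compound; substrate 0.5 mM CHP.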

[3] = target: Luciferin 4-monooxygenase (Photinus pyralis) (UniProt P08659); experiment: Primary firefly luciferase (FLuc) qHTS assay for identification of artifact compounds. (AID 1845220); note: nearly all actives have a fitted effect of over 60% in size; for activity change, negative = inhibition: series mostly up to about 54 µM
In short: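 qHTS, 15 min compound preincubation with substrate (10 uM luciferin, 10 uM ATP) at RT, then 10 nM FLuc; 5 min; luminescence; % inhibition vs no-enzyme/DMSO controls, 4-parameter Hill fit.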

[4] = Primary fluorescence-based thiol-reactive (MSTI) qHTS assay for identification of artifact compounds. (AID 1845221); note: nearly all actives have a fitted effect of over 65% in size; note: potency is the fitted concentration of half-maximal effect;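 for activity change, negative = thiol reactive: series mostly up to about 54 µM; thiol-reactive compounds lower the probe fluorescence signal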
In short: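 Compounds were incubated 1 h at room temperature in the dark with the MSTI probe (4 uM) in PBS pH 7.4, 2% DMSO. Signals were normalized between Acetyl-MSTI and MSTI.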

[5] = system: Nanoluciferase (engineered Oplophorus gracilirostris luciferase); experiment: Primary Nanoluciferase (NLuc) qHTS assay for identification of artifact compounds. (AID 1845222); note: series mostly up to about 54 µM
In short: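 Luminescence read-out of secreted NLuc in S16 cell conditioned medium (1:55); compounds tested with 15 min RT preincubation, then Nano-Glo substrate 1:100, 5 min. % inhibition vs no-enzyme and DMSO controls, 4-parameter Hill fit.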

[6] = Primary redox qHTS assay for identification of artifact compounds. (AID 1845223)
In short: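 Amplex Red (25 uM) and HRP (250 mU/mL) in HBSS, with compounds for 15 min, then 250 uM DTT for 30 min, room temperature, dark. Fluorescence 525/598 nm read; normalized to DMSO and 10 uM DA3003; Hill fit.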

Glutathione peroxidase 1 (Homo sapiens), sequence (P07203 whole entry, looked up): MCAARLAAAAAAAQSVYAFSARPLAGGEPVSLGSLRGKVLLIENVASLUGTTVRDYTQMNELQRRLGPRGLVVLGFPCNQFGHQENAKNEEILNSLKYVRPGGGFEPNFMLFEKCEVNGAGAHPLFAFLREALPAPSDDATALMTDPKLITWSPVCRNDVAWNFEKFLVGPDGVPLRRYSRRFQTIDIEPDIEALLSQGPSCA
Phospholipid hydroperoxide glutathione peroxidase GPX4 (Homo sapiens), sequence (P36969 whole entry, looked up): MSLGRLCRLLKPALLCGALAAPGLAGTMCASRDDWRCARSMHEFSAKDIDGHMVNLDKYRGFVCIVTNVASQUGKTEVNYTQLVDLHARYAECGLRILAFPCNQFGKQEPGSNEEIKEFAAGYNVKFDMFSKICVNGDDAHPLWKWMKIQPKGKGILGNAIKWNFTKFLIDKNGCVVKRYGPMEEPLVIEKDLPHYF

C=C(C(=O)OC)C1C(O)CC2(C)C(=O)CCC(O)(CO)C2C1O (stereo not given)
Potency [1]: inactive
Potency [2]: inactive
Potency [3]: inactive
Potency [4]: inactive
Potency [5]: inactive
Potency [6]: inactive

C=C(C(=O)O)[C@@H]1CC[C@@]2(C)CC[C@H](O)[C@@]2(C(C)=O)C1
Potency [1]: inactive
Potency [2]: inactive
Potency [3]: inactive
Potency [4]: 11.9 µM (active)
Potency [5]: inactive
Potency [6]: inactive

CC(=O)O[C@]1(C(C)=O)CC[C@H]2[C@@H]3C[C@H](C)C4=CC(=O)C=C[C@]4(C)[C@@]3(F)[C@@H](O)C[C@@]21C
Potency [1]: inactive
Potency [2]: inactive
Potency [3]: inactive
Potency [4]: inactive
Potency [5]: inactive
Potency [6]: inactive

CC1(C)C2CC=C(COC3OC(COC4OCC(O)(CO)C4O)C(O)C(O)C3O)C1C2 (stereo not given)
Potency [1]: inactive
Potency [2]: inactive
Potency [3]: inactive
Potency [4]: inactive
Potency [5]: inactive
Potency [6]: inactive

O=C(c1cn(Cc2cncn2Cc2ccc(Br)cc2)cc1-c1cccc2ccccc12)N1CCOCC1
Potency [1]: inactive
Potency [2]: inactive
Potency [3]: inactive
Potency [4]: inactive
Potency [5]: inactive
Potency [6]: inactive

CCCC(=O)O[C@@H]1[C@@H]2[C@@H](OC(C)=O)[C@]3(C)C(=O)[C@H]4[C@@H](OC(C)=O)C(C)(C)C[C@H]4[C@]3(C)C(=O)[C@@]2(OC(C)=O)C[C@@H]1C
Potency [1]: inactive
Potency [2]: inactive
Potency [3]: inactive
Potency [4]: inactive
Potency [5]: inactive
Potency [6]: inactive

CC(=O)O[C@H]1CC[C@H](C)[C@@]2(C)[C@H](OC(C)=O)c3c(C)coc3C(=O)[C@H]12
Potency [1]: inactive
Potency [2]: inactive
Potency [3]: inactive
Potency [4]: inactive
Potency [5]: inactive
Potency [6]: inactive

C[C@@H]1C[C@@H]([C@@H](O)C(C)(C)O)O[C@H]2C[C@@]3(C)C(=C12)C[C@H](O)[C@H]1[C@@]2(C)CCC(=O)C(C)(C)C2CC[C@@]13C (stereo not given in full)
Potency [1]: inactive
Potency [2]: inactive
Potency [3]: inactive
Potency [4]: inactive
Potency [5]: inactive
Potency [6]: inactive

COC(=O)C1(C)c2[nH]c3ccccc3c2CCN1C(=O)CCl (stereo not given)
Potency [1]: inactive
Potency [2]: inactive
Potency [3]: inactive
Potency [4]: inactive
Potency [5]: inactive
Potency [6]: inactive

CC1=CC(=O)CC(C)(C)C1/C=C/C(C)O[C@@H]1O[C@H](CO)[C@@H](O)[C@H](O)[C@H]1O[C@@H]1OC[C@](O)(CO)[C@H]1O (stereo not given in full)
Potency [1]: inactive
Potency [2]: inactive
Potency [3]: inactive
Potency [4]: inactive
Potency [5]: inactive
Potency [6]: inactive

C=C1C[C@]23C[C@H]1CC[C@H]2[C@@]12CC[C@H](O)[C@@](C)(C(=O)O1)[C@H]2[C@@H]3C(=O)O
Potency [1]: inactive
Potency [2]: inactive
Potency [3]: inactive
Potency [4]: inactive
Potency [5]: inactive
Potency [6]: inactive

C/C1=C\[C@H]2OC(=O)[C@@H](C)[C@@H]2CC/C(C(=O)O)=C/CC1
Potency [1]: inactive
Potency [2]: inactive
Potency [3]: inactive
Potency [4]: 11.9 µM (active)
Potency [5]: inactive
Potency [6]: inactive

CC1=C2C[C@H]3O[C@@]3(C)CCC3O[C@@]3(C)C[C@@]2(O)OC1=O (stereo not given in full)
Potency [1]: inactive
Potency [2]: inactive
Potency [3]: inactive
Potency [4]: inactive
Potency [5]: inactive
Potency [6]: inactive

C=C[C@]1(C)C=C2CCC3C(C)(CCC[C@@]3(C)C(=O)O)C2CC1 (stereo not given in full)
Potency [1]: inactive
Potency [2]: inactive
Potency [3]: inactive
Potency [4]: inactive
Potency [5]: inactive
Potency [6]: inactive

C=C1C(=O)O[C@@H]2[C@H]1CCC(C)=C1CCC(=O)O[C@]12C
Potency [1]: inactive
Potency [2]: inactive
Potency [3]: inactive
Potency [4]: 18.9 µM (active)
Potency [5]: inactive
Potency [6]: inactive

COc1cc2c(cc1OC)CC(=O)N(CCCNC[C@H]1Cc3cc(OC)c(OC)cc31)CC2
Potency [1]: inactive
Potency [2]: inactive
Potency [3]: inactive
Potency [4]: inactive
Potency [5]: inactive
Potency [6]: inactive

O=C(O)Cc1cn(C2OCC(O)C(O)C2O[C@@H]2O[C@H](CO)[C@@H](O)[C@H](O)[C@H]2O)c2ccccc12 (stereo not given in full)
Potency [1]: inactive
Potency [2]: inactive
Potency [3]: inactive
Potency [4]: inactive
Potency [5]: inactive
Potency [6]: inactive

CC(CCC1(O)OC2CC3C4CCC5CC(O[C@@H]6O[C@H](CO)[C@@H](O)[C@H](O)[C@H]6O[C@@H]6O[C@@H](C)[C@H](O)[C@@H](O)[C@H]6O)C(O)CC5(C)C4CCC3(C)C2C1C)CO[C@@H]1O[C@H](CO)[C@@H](O)[C@H](O)[C@H]1O (stereo not given in full)
Potency [1]: inactive
Potency [2]: inactive
activity change, negative = inhibition [3]: -2.32% [at 11.6 µM]
activity change, negative = thiol reactive [4]: 141% [at 11.5 µM]
activity, negative = inhibition [5]: 2.24% [at 11.6 µM]
redox activity (% of DA3003) [6]: 15.2% [at 11.5 µM]

O=C(c1ccc2nccnc2c1)N1CCCCC1
Potency [1]: inactive
Potency [2]: inactive
Potency [3]: inactive
Potency [4]: inactive
Potency [5]: inactive
Potency [6]: inactive

CC(C)c1ccc(CO)cc1O[C@@H]1O[C@H](CO)[C@@H](O)[C@H](O)[C@H]1O
Potency [1]: inactive
Potency [2]: inactive
Potency [3]: inactive
Potency [4]: 13.1 µM (active)
Potency [5]: inactive
Potency [6]: inactive
